Growth inhibition data for 8 molecules are collected here from PubChem BioAssay (NCI).

About 79,000 compounds went through this panel and 15% of them were active in at least one assay; those are over-represented in the sample as a whole. Values without a mark were called inactive. The source made the active and inactive calls. Cut-off read from the data, not from the text of the source: active = growth inhibition above about 70%; inactive = the rest.

Experiment [1] can be described thus: NCI Yeast Anticancer Drug Screen. Data for the rad50 strain (AID 155).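 Note: 0% = growth of vehicle-only cultures of the same strain.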 The conditions noted are these: S. cerevisiae rad50 strain growth inhibition; at 50.0 µM; active compounds read high. In outline: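 Vehicle-treated cultures provide the reference for the growth inhibition reported for compound-exposed, repair-deficient yeast.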
Experiment [2] can be described thus: NCI Yeast Anticancer Drug Screen. Data for the mec2-1 strain (AID 157). The following applies: S. cerevisiae mec2-1 strain, at 50.0 µM, active compounds read high. The gist of the method: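 Each compound was tested on mec2-1 yeast, a strain altered in DNA damage repair or cell cycle control. Growth inhibition is reported relative to vehicle.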
Experiment [3] in a line: NCI Yeast Anticancer Drug Screen. Data for the sgs1 mgt1 strain (AID 161).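 Note: 0% = growth of cultures given vehicle only.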 The conditions noted are these: S. cerevisiae sgs1 mgt1 strain, at 50.0 µM, active compounds read high. In outline: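 Test agents were incubated with a DNA-repair-mutant yeast strain. Growth was then read and compared against vehicle-treated controls.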
A short description of experiment [4]: NCI Yeast Anticancer Drug Screen. Data for the cln2 rad14 strain (AID 165).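 Note: 0% = growth equal to vehicle treated cultures.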 The following applies: S. cerevisiae cln2 rad14 strain, at 50.0 µM, active compounds read high. The gist of the method: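 Test compounds were added to cln2 rad14 yeast cultures; inhibition of growth was then determined by comparison with vehicle treatment.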
Experiment [5] in a line: NCI Yeast Anticancer Drug Screen. Data for the bub3 strain (AID 167). The conditions noted are these: S. cerevisiae bub3 mutant strain, at 50.0 µM, active compounds read high. The gist of the method: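 Mutant yeast screening strain plus compound; vehicle-treated cultures serve as the 0% inhibition reference.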
Experiment [6] in a line: NCI Yeast Anticancer Drug Screen. Data for the mlh1 rad18 strain (AID 175). The following applies: S. cerevisiae mlh1 rad18 strain growth inhibition; at 50.0 µM; active compounds read high. In outline:
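Inhibition values reflect reduced growth of mutant yeast versus vehicle-treated controls following compound exposure; the mutations affect DNA damage repair.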

Regarding `CC(C)(C)c1ccc(C(O)(c2ccc(C(C)(C)C)cc2)c2ccc(C(C)(C)C)cc2)cc1`, the growth inhibition was 12.8% in experiment [1]; -3.85% in experiment [2]; -22.2% in experiment [3]; 8.25% in experiment [4]; -19.9% in experiment [5]; -34.3% in experiment [6].

As to `CCOC(=O)C1(C(=O)OCC)OC(=O)NC2=C1CCCC2`, the growth inhibition in experiment [1] is -13.3%; in experiment [2] it was -29.1%; in experiment [3] it was -8.6%; in experiment [4], -15.7%; in experiment [5] it was -1.95%; in experiment [6], -23.9%.

As to `CC1(C)N=C(N)NC(Nc2ccc(Cl)cc2)=N1`, the growth inhibition was 9.6% in experiment [1]; 9.05% in experiment [2]; 10.8% in experiment [3]; -20.8% in experiment [4]; 14.6% in experiment [5]; 33.6% in experiment [6].

As to `CCOC(=O)CCCCCOC1CCCCO1` (stereo not drawn), the growth inhibition was 7.4% in experiment [1]; 18.2% in experiment [2]; 11.2% in experiment [3]; -0.1% in experiment [4]; -7.35% in experiment [5]; -10.5% in experiment [6].

`C1CCC2(CCC34CCCCC3CCCC4)CCCCC2C1` (stereo not drawn): the growth inhibition in experiment [1] is 99.5% (active); in experiment [2], 99.7% (active); in experiment [3], 99.5% (active); in experiment [4], 99.3% (active); in experiment [5] it was 99.5% (active); in experiment [6] it was 98.2% (active).

Consider `c1ccc2c[n+]3cc4ccccc4cc3cc2c1`, for which the growth inhibition in experiment [1] was 30.9%; in experiment [2], 23.4%; in experiment [3] it was 53.7%; in experiment [4], 31.3%; in experiment [5], 33%; in experiment [6] it was 56.1%.

For `Cc1cc2c(cc1Cl)S(=O)(=O)OC(c1ccc([N+](=O)[O-])cc1)=N2`, the growth inhibition is -3.25% in experiment [1]; -4.3% in experiment [2]; -0.1% in experiment [3]; 0.45% in experiment [4]; 19.1% in experiment [5]; -10.3% in experiment [6].

Consider `Nc1ncnc2c1nnn2C1C=CC(CP(=O)(O)O)C1` (stereo not drawn), for which the growth inhibition in experiment [1] was 2.65%; in experiment [2], 8.25%; in experiment [3], 12.9%; in experiment [4], 13.2%; in experiment [5] it was -4.5%; in experiment [6], 27.7%.
